Results on 14 compounds are retold here after PubChem BioAssay (NCI).

This is part of a sample that, as a whole, favours compounds with a hit. Of some 83,000 tested, about 20% had one in any assay.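 The test compound was applied at a single concentration to cells in 96-well plates for 48 hours, and percent growth was recorded.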 Values without a mark were called inactive. Activity calls are given as the source filed them. How the source made its calls: active means growth percent below 10; inactive means the rest.

The subject of the assay is U251 CNS. Put plainly: NCI-60 one-dose screen, 48 h (100 = growth as untreated, 0 = no growth, -100 = all killed). To be noted: 10 µM unless noted.
On to `CC(=O)OC[C@H]1OC(Sc2sc(C(=O)c3ccc(C)cc3)c(N)c2-c2nc3ccccc3s2)[C@H](OC(C)=O)[C@@H](OC(C)=O)[C@@H]1OC(C)=O` (some centres undefined), for which the growth was 59.5%.

Turning to `COC1=C(C)C(=O)c2c(c(CCCl)c3n2CCC3O)C1=O` (centres undefined), the growth is -3.61% (active).

For the compound `Oc1ccc(C#CCOc2ccccc2)cc1CNCCN(Cc1ccccn1)Cc1ccccn1`, the growth was 7.44% (active). Turning to `CCc1nnc(NC(=O)c2nnn(-c3ccccc3)c2-c2ccco2)s1`, the growth was 84%. With `CNc1nc2c(s1)C(c1cccc(F)c1)CC(=O)N2` (centres undefined), the growth was 94.6%. Take `CC(=O)O.CN1[CH-]N(Cc2ccc(C#N)cc2)c2ccccc21.[Ag+]`: the growth was 97.4%. As to `O=C(Nc1ccc(F)cc1F)c1cc(F)ccc1O`, the growth was 10.6%.

With `CCc1ccc(Oc2c(-c3ccc(OCc4ccc(Cl)cc4)cc3O)nn(C)c2C(F)(F)F)cc1`, the growth was 1.22% (active). The value for `CCC(=O)Nc1ccc(-c2nc(-c3cccc(OC)c3)c(-c3ccnc(Br)c3)[nH]2)cc1` was 53.4%.

For `CC/C=C\C[C@@H](O)C/C=C1/C(=O)C=C[C@H]1C/C=C\CCCC(=O)OC`, the growth was 8.72% (active). Regarding `CC(=O)CC(c1ccccc1)c1c(C)[nH]c2ccccc12` (centres undefined), the growth is 105%. In the case of `Cc1nc2cnc(N)c(C#Cc3cncc(C(=O)Nc4ccc(CN5CCN(C)CC5)c(C(F)(F)F)c4)c3)c2nc1C`, the growth was 42.1%. As to `COc1ccc(-c2nc(NCCO)[nH]c(=O)c2C#N)cc1`, the growth was 103%. Consider `COc1ccn2c(C(C)=O)cc(C(=O)c3ccc4c(c3)Sc3ccccc3N4)c2c1`, for which the growth is 17.9%.
